The test system of one test is HACAT. As to the kind of experiment: qHTS assay to identify novel small-molecules to repurpose for Merkel cell carcinoma treatment (AID 1296009). Also: nearly all actives have a fitted effect of over 60% in size. The note with it: MCC and control cell lines, CellTiter-Glo viability, 72 h; at 44.8 µM (top of the series) unless noted. The method, boiled down: (§1)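 Dose-response viability screen; 72 hr exposure at 37 degree celsius; CellTiter-Glo added, 10 min room temperature, luminescence read; RLUs scaled between no-cell and DMSO wells.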
A general note: Quantitative high-throughput screening tests each substance at several concentrations.

The subject of the next test is MCC-13. Described as above. The note with it: MCC and control cell lines, CellTiter-Glo viability, 72 h; series mostly up to 46 µM. In outline: as §1
In general terms: Cellular ATP, detected with luciferase, serves as a proxy for viable cell number.

The subject of a further test is MKL-1. The description is as above. The note with it: MCC and control cell lines, CellTiter-Glo viability, 72 h; series mostly up to 46 µM. The method, boiled down: as §1
A further test has as its system MKL-2. The description is as above. The note with it: MCC and control cell lines, CellTiter-Glo viability, 72 h; series mostly up to 46 µM. In outline:
as §1

The next test relates to UISO. The description is as above. The note with it: MCC and control cell lines, CellTiter-Glo viability, 72 h; series mostly up to 46 µM. In outline: as §1
A further test has as its system WaGa. The test is described as above. The following applies: MCC and control cell lines, CellTiter-Glo viability, 72 h; series mostly up to 46 µM. In outline:
as §1

The next test concerns C33A. As to the kind of experiment: Primary qHTS to identify gynecologic anti-cancer compounds using libraries of approved drugs and bioactive compounds (AID 1345084). Also: nearly all actives have a fitted effect of over 55% in size. Also: potency is read from the fitted curve at half-maximal effect. The note with it: Gynecologic cancer cell panel viability, ATPlite luminescence, 48 h; series mostly up to 57.5 µM. In outline:
(§2)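 Five-point cytotoxicity, 48 h drug exposure at 37 C, 5% CO2, on cells seeded 16 h beforehand. ATP content read by ATPlite luminescence.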

The next test concerns CAOV3. The description is as above. The note with it: Gynecologic cancer cell panel viability, ATPlite luminescence, 48 h; series mostly up to 57.5 µM. In outline:
as §2

Another test has as its system Es-2. The description is as above. The note with it: Gynecologic cancer cell panel viability, ATPlite luminescence, 48 h; series mostly up to 57.5 µM. In outline: as §2
For the next test, the system named is HeLa. The description is as above. The note with it: Gynecologic cancer cell panel viability, ATPlite luminescence, 48 h; series mostly up to 57.5 µM. The method, boiled down: as §2
For a further test, the system named is Hek293T. The description is as above. The note with it: Gynecologic cancer cell panel viability, ATPlite luminescence, 48 h, control line for the selectivity index; series mostly up to 57.5 µM. The method, boiled down:
as §2

The test system of a further test is JEG-3. Described as above. The following applies: Gynecologic cancer cell panel viability, ATPlite luminescence, 48 h; series mostly up to 57.5 µM. In outline: as §2
In another test the test system is PA-1. Described as above. The following applies: Gynecologic cancer cell panel viability, ATPlite luminescence, 48 h; series mostly up to 57.5 µM. The method, boiled down: as §2
The next test has as its system Tov-21-G. The description is as above. The note with it: Gynecologic cancer cell panel viability, ATPlite luminescence, 48 h; series mostly up to 57.5 µM. The method, boiled down: as §2
For a further test, the system named is CASKI. Described as above. The note with it: Gynecologic cancer cell panel viability, ATPlite luminescence, 48 h; series mostly up to 57.5 µM. The method, boiled down: as §2
The next test relates to OV90. Described as above. The note with it: Gynecologic cancer cell panel viability, ATPlite luminescence, 48 h; series mostly up to 57.5 µM. In outline:
as §2

For the next test, the system named is SKOV3. The description is as above. The following applies: Gynecologic cancer cell panel viability, ATPlite luminescence, 48 h; series mostly up to 57.5 µM. In outline:
as §2

For another test, the system named is MCC-26. As to the kind of experiment: qHTS assay to identify novel small-molecules to repurpose for Merkel cell carcinoma treatment (AID 1296009). Also: nearly all actives have a fitted effect of over 60% in size. The note with it: MCC and control cell lines, CellTiter-Glo viability, 72 h; series mostly up to 46 µM. In outline: as §1
The subject of the next test is NIH3T3. Described as above. The following applies: MCC and control cell lines, CellTiter-Glo viability, 72 h; at 44.8 µM (top of the series). In outline:
as §1

Inconclusive results are not listed. Calls of active or inactive are those of the source. Calls follow the shape of the dose curve; as a rule, active = well fitted curve in the direction sought with a large enough effect; inconclusive = small, poorly fitted or top-dose-only effect, or another doubt; inactive = no such curve, though single readings can be large; an effect the other way counts as inactive or inconclusive.

Regarding `CCN(CC)CCOC(=O)C(Cc1cccc2ccccc12)CC1CCCO1` (stereo not drawn), in the test with HACAT, the compound was classed as inactive. Further, the Potency entry in the test on MCC-13, in the test with MKL-1, in the test with MKL-2, in the test on UISO, with WaGa and in the test with C33A was “inactive” throughout. Besides, the Potency result in the test with CAOV3, with Es-2, in the test with HeLa, in the test with Hek293T, with JEG-3 and with PA-1 was “inactive” each time. For the same compound, the Potency result with Tov-21-G was “inactive”.

For `CC(=O)Nc1ccc(OCC(O)CNC(C)C)cc1` (stereo not drawn), in the test on HACAT, the compound was called inactive. Moreover, the Potency result with MCC-13, in the test with MKL-1, in the test with MKL-2, in the test with WaGa, with C33A and in the test on CAOV3 was “inactive” in each case. Further, the Potency entry with CASKI, in the test with Es-2, with HeLa, with Hek293T, in the test with JEG-3 and with OV90 was “inactive” each time. The Potency result with PA-1, in the test on SKOV3 and in the test on Tov-21-G was “inactive” each time.

Regarding `N#CCC(=O)NN`, the compound was classed as inactive with HACAT. For the same compound, the Potency result in the test with MCC-13, with MKL-1, in the test on MKL-2, in the test on UISO, in the test with WaGa and in the test with C33A was “inactive” throughout. Besides, the Potency entry in the test on CAOV3, in the test on CASKI, in the test on Es-2, with HeLa, in the test on Hek293T and with JEG-3 was “inactive” in each case. Moreover, the Potency entry with OV90, in the test on PA-1, in the test on SKOV3 and in the test with Tov-21-G was “inactive” in each case.

As for `CN1CCN(CCC(=O)N2c3ccccc3Sc3ccc(C(F)(F)F)cc32)CC1`, in the test on HACAT, the result was inactive. The Potency result with MCC-13 and in the test with HeLa was “inactive” throughout. The Potency in the test on CAOV3 was 22.4 µM (active); in the test on OV90, 15.8 µM (active).

Take `N/C(=N\N=C\c1ccc(Cl)cc1)N/N=C/c1ccc(Cl)cc1`: the outcome in the test on HACAT was inactive. The Potency result in the test on MCC-13, in the test with MCC-26, in the test with MKL-1, in the test with UISO, in the test on WaGa and with C33A was “inactive” in each case. Moreover, the Potency result with CAOV3, in the test with CASKI, in the test with Es-2, with HeLa, in the test with Hek293T and in the test with JEG-3 was “inactive” each time. Also, the Potency entry in the test on OV90, in the test on PA-1 and in the test on Tov-21-G was “inactive” each time. Also, in the test on SKOV3, the Potency was 31.6 µM (active).

As to `CCCN(CCc1cccs1)[C@H]1CCc2c(O)cccc2C1`, the outcome with HACAT and in the test on NIH3T3 was inactive. In addition, the Potency entry in the test with MCC-13, in the test with MKL-1, in the test on MKL-2, in the test with UISO, with C33A and in the test with CAOV3 was “inactive” in each case. Also, the Potency result in the test with CASKI, with Es-2, with HeLa, in the test with Hek293T, with JEG-3 and in the test with OV90 was “inactive” throughout. For the same compound, the Potency entry in the test with PA-1 and in the test with Tov-21-G was “inactive” throughout.

Take `Cc1cc(NS(=O)(=O)c2ccc(N)cc2)nc(C)n1`: the call in the test with HACAT was inactive. The Potency result with MCC-13, in the test with MCC-26, in the test on MKL-1, in the test with MKL-2, with WaGa and with C33A was “inactive” in each case. For the same compound, the Potency result in the test on CAOV3, with CASKI, in the test with Es-2, in the test on HeLa, in the test with Hek293T and in the test with JEG-3 was “inactive” each time. In addition, the Potency entry with OV90, in the test with PA-1, in the test on SKOV3 and in the test with Tov-21-G was “inactive” in each case.

Consider `Cc1cc(CC(=O)O)c(C)n1-c1ccc(Cl)cc1`, for which the compound was classed as inactive in the test on HACAT and in the test with NIH3T3. The Potency entry in the test with MCC-13, in the test with MCC-26, in the test on MKL-1, in the test with UISO, in the test on WaGa and in the test on C33A was “inactive” each time. Besides, the Potency entry in the test on CASKI, in the test with Es-2, in the test with HeLa, in the test on JEG-3, in the test on OV90 and in the test on PA-1 was “inactive” throughout. Also, the Potency result in the test with SKOV3 and with Tov-21-G was “inactive” throughout.

For the origin of these results see PubChem BioAssay (NCATS).
